Consider 40 molecules from PubChem BioAssay (Tox21).

“And” between values parts separate entries of the source, which are not always exact repeats. Equal values may be shown once. The source made the active and inactive calls. Entries that show only a call come without a potency. Calls come from the whole dose curve; as a rule, active = well fitted curve in the direction sought with a large enough effect in the repeat runs; inconclusive = weak or mixed curves; inactive = flat fitted curve, though single readings scatter.
Potency is the fitted concentration of half-maximal effect; tags give direction and shape of the fitted curve or compound fluorescence and quenching.

This test is described as follows: qHTS assay to test for compound auto fluorescence at 590 nm (red) in HEK293 cells (AID 720679). The settings on record: red autofluorescence 540/590 nm; series mostly up to 91.3 µM. The source says: National Center for Advancing Translational Sciences [NCATS]
NIH Chemical Genomics Center [NCGC]
U.S. Environmental Protection Agency [EPA]
National Institutes of Environmental Health Sciences [NIEHS]
National Toxicology Program [NTP]
U.S. Food and Drug Administration [FDA]
Compound auto fluorescence often interferes with screening of the compound library against various biological targets and signaling pathways. Some of these compounds may have fluorophoric properties. Such properties may interfere with the assay outputs resulting in false positives and/or negatives. To decrease such complications and ensure the compound activities are relevant in terms of biological response, the Tox21 10K compound library was screened for auto fluorescence.
From the fluorophores used as reporter signals in our screening assays, the auto fluorescence equivalencies of compounds against three fluorophores have been evaluated: Triamterene, Fluorescein and Rose Bengal sodium for blue, green and red fluorescence, respectively. The fluorescence intensities were measured using Excitation/Emission wavelengths at 405/460nm, 485/535nm and 540/590nm for blue, green and red labels, respectively. This assay includes the red fluorescence data.
Tox21 Assay Protocol Summary:
2,000 HEK293 cells in 5 uL of culture medium containing 10% dialyzed FBS per well were dispensed into black wall/clear bottom 1536-well plates using a Multidrop Combi Dispenser (Thermo Scientific). The assay plates were incubated for 4-5 hr at 37C to allow cell attachment to the well bottom, followed by the transfer of 23 nL compound or DMSO vehicle by a pintool work station (Kalypsys, San Diego, CA). After the assay plates were incubated overnight at 37C and 5% CO2, fluorescence intensities in the assay plates were measured by an Envision (PerkinElmer, Shelton, CT) plate reader using three labels for measuring blue, green and red fluorescence at […] 460, 535 and 590nm respectively.
Background: Quantitative high-throughput screening tests each substance at several concentrations.
Consider `CCN=c1cc2oc3cc(NCC)c(C)cc3c(-c3ccccc3C(=O)OCC)c-2cc1C`, for which the Potency is 4.47 µM [fluorescent] (active) and 6.31 µM [fluorescent] (active).

For `Cc1cccc(Br)c1`, the Potency entry is “inactive”. Regarding `NC1(c2ccc(-c3nc4ccn5c(=O)[nH]nc5c4cc3-c3ccccc3)cc2)CCC1`, the Potency entry is “inactive”. As for `C=CC(=O)OCCC#N`, the Potency result is “inactive”. On to `CC1=C(/C=C/C(C)=C/C=C/C(C)=C\C=O)C(C)(C)CCC1`, for which the Potency entry is “inactive”. For the molecule `C1CC(COCC2CO2)CCC1COCC1CO1` (stereo not given), the Potency result was “inactive”. The same measure for `CCCCCCOc1cc(C)c(O)c(C)c1C`: “inactive”; for `CO[C@H]1C=CO[C@@]2(C)Oc3c(C)c(O)c4c(O)c(cc(O)c4c3C2=O)NC(=O)/C(C)=C\C=C/[C@H](C)[C@H](O)[C@@H](C)[C@@H](O)[C@@H](C)[C@H](OC(C)=O)[C@@H]1C`: “inactive”; for `Cc1oc(-c2ccccc2)nc1CCOc1ccc(C[C@H](Nc2ccccc2C(=O)c2ccccc2)C(=O)O)cc1`: “inactive”. Next, `CN1[C@@H]2CC[C@@H]1CC(OC(=O)C(CO)c1ccccc1)C2` (stereo not given in full): “inactive”. Take `[O]=[Zr]`: the Potency result was “inactive”. For the molecule `CC(C)(C)CC(C)(C)c1ccccc1O`, the Potency entry was “inactive”. Take `CCCCCCCCCCCCCCNCCO`: the Potency result was “inactive”. Take `Oc1c(Br)cc(Br)c2cccnc12`: the Potency result was “inactive”. `CCN1CCN(c2cc(-c3ccc(F)cc3)c3c(n2)CCCCCC3)CC1`: the Potency result is “inactive”. On to `O=C1C=CC(=O)N1c1ccccc1`, for which the Potency entry is “inactive”. Next, `NC(=O)c1nc(-c2cccc(-c3cc(F)ccc3OCC(F)(F)C(F)(F)F)c2)n[nH]1`: “inactive”; `NC(=O)c1ccccc1N`: “inactive”; `NC(=O)C(=O)N/N=C/c1ccc([N+](=O)[O-])o1`: “inactive”. As for `CCCCCCCCCCCCCOP(=O)(O)O`, the Potency entry is “inactive”.

Take `NCCCC(O)(P(=O)(O)O)P(=O)(O)O`: the Potency result is “inactive”. In the case of `C=CC(C)(CCC=C(C)C)OC(=O)/C=C/c1ccccc1` (stereo not given), the Potency result was “inactive”. As for `C[C@H]1O[C@@H](O[C@H]2[C@@H](O)C[C@H](O[C@H]3[C@@H](O)C[C@H](O[C@H]4CC[C@@]5(C)[C@H](CC[C@@H]6[C@@H]5C[C@@H](O)[C@]5(C)[C@@H](C7=CC(=O)OC7)CC[C@]65O)C4)O[C@@H]3C)O[C@@H]2C)C[C@H](O)[C@@H]1O`, the Potency entry was “inactive”. Turning to `CCCCCCCC/C=C\CCCCCCCC(=O)N(C)CC(=O)O`, the Potency result was “inactive”. The same measure for `O=C1NCN(c2ccccc2)C12CCN(CCCC(c1ccc(F)cc1)c1ccc(F)cc1)CC2`: “inactive”; for `CC(C)=C1CC[C@@H](C)CC1=O`: “inactive”; for `Cc1c(-c2ccc(O)cc2)n(Cc2ccc(OCCN3CCCCCC3)cc2)c2ccc(O)cc12`: “inactive”. The same measure for `O=C1OC(OC(=O)c2cccnc2Nc2cccc(C(F)(F)F)c2)c2ccccc21` (stereo not given): “inactive”.

Take `CCN(CC)CCNc1ccc(CO)c2sc3ccccc3c(=O)c12`: the Potency result was “inactive”. As to `O=C1OC(=O)c2cccc3cccc1c23`, the Potency entry was “inactive”. On to `Cc1cc2c(C(C)C)c(O)c(O)c(C=O)c2c(O)c1-c1c(C)cc2c(C(C)C)c(O)c(O)c(C=O)c2c1O`, for which the Potency result was “inactive”. Take `COC(=O)NCCC[Si](OC)(OC)OC`: the Potency result is “inactive”. Turning to `Brc1ccccc1-c1ccccc1`, the Potency entry is “inactive”. In the case of `COc1ccc2sc(C(=O)Nc3nnn[nH]3)c(OC(C)C)c2c1`, the Potency result was “inactive”. For `Cc1nc(Nc2ncc(C(=O)Nc3c(C)cccc3Cl)s2)cc(N2CCN(CCO)CC2)n1`, the Potency result is “inactive”. For `C=CC(=C)CCC=C(C)C`, the Potency result is “inactive”. Consider `Cc1cn[nH]c1`, for which the Potency entry was “inactive”. With `Cc1c(C(=O)O)cccc1[N+](=O)[O-]`, the Potency result was “inactive”.

As to `CCCCCCCCCCCCCC[n+]1ccccc1`, the Potency result is “inactive”. As for `CN1[C@@H]2CC[C@H]1CC(OC(=O)C(CO)c1ccccc1)C2` (stereo not given in full), the Potency result is “inactive”.
